Laboratory results from PubChem BioAssay (NCI).
Compounds without any hit were thinned out: in the full panel of roughly 79,000, 15% have a hit. Values without a mark were called inactive. The source made the active and inactive calls. Cut-off read from the data, not from the text of the source: active = growth inhibition above about 70%; inactive = the rest.

How the values were obtained:
[1] = NCI Yeast Anticancer Drug Screen. Data for the rad50 strain (AID 155);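 note: 0% = growth of vehicle-only cultures of the same strain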; details: S. cerevisiae rad50 strain growth inhibition, stronger effect = higher value
Procedure, shortened: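 Inhibition values express reduced yeast growth in compound-treated cultures relative to vehicle-treated controls.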

[2] = NCI Yeast Anticancer Drug Screen. Data for the mec2-1 strain (AID 157); details: S. cerevisiae mec2-1 strain, stronger effect = higher value
Procedure, shortened: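 Strain: mec2-1 (DNA repair/cell cycle alteration). Compound exposure, then growth measured; inhibition expressed relative to vehicle.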

[3] = NCI Yeast Anticancer Drug Screen. Data for the sgs1 mgt1 strain (AID 161);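 note: 0% = growth of cultures given vehicle only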; details: S. cerevisiae sgs1 mgt1 strain, stronger effect = higher value
Procedure, shortened: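 Inhibition of yeast growth, normalised to vehicle-treated controls, is reported for a strain bearing genetic alterations in DNA damage repair.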

[4] = NCI Yeast Anticancer Drug Screen. Data for the cln2 rad14 strain (AID 165);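 note: 0% = growth equal to vehicle treated cultures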; details: S. cerevisiae cln2 rad14 strain, stronger effect = higher value
Procedure, shortened: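 Compounds are applied to the cln2 rad14 yeast strain, and growth is then compared with that of vehicle-treated cultures to give inhibition.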

[5] = NCI Yeast Anticancer Drug Screen. Data for the bub3 strain (AID 167); details: S. cerevisiae bub3 mutant strain, stronger effect = higher value
Procedure, shortened: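 Steps: expose the mutant yeast strain to compound; grow alongside vehicle-treated cultures; measure growth; express inhibition against the vehicle cultures.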

[6] = NCI Yeast Anticancer Drug Screen. Data for the mlh1 rad18 strain (AID 175); details: S. cerevisiae mlh1 rad18 strain growth inhibition, stronger effect = higher value
Procedure, shortened: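 Read-out is yeast growth inhibition, calculated against vehicle-only controls. The compound was applied to a strain engineered with DNA damage repair alterations.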

[7] = at 5.0 µM (retest, dose inferred, filed as 0.5)
[8] = at 50.0 µM (retest, dose inferred, filed as 5.0)

Compound: CCOP(=O)(O)C(Nc1ccc(N=Nc2ccccc2)cc1)c1ccc(C(Nc2ccc(N=Nc3ccccc3)cc2)P(=O)(O)OCC)cc1 (configuration not stated)
- growth inhibition [1, 7]: -4%
- growth inhibition [1, 8]: 35%
- growth inhibition ([1]; at 50.0 µM): 54%
- growth inhibition [2, 7]: -6%
- growth inhibition [2, 8]: 27%
- growth inhibition ([2]; at 50.0 µM): 67.7%
- growth inhibition [3, 7]: 3%
- growth inhibition [3, 8]: 37%
- growth inhibition ([3]; at 50.0 µM): 86% (active)
- growth inhibition [4, 7]: -8%
- growth inhibition [4, 8]: -6%
- growth inhibition ([4]; at 50.0 µM): 41.3%
- growth inhibition [5, 7]: -5%
- growth inhibition [5, 8]: 31%
- growth inhibition ([5]; at 50.0 µM): 57.5%
- growth inhibition [6, 7]: -5%
- growth inhibition [6, 8]: 31%
- growth inhibition ([6]; at 50.0 µM): 90.1% (active)

Compound: CC1=C[C@H]2O[C@H]3C[C@H]4OC(=O)/C=C\C=C\C(=O)OCC[C@@H](C)C(O)C(=O)OC[C@@]2(CC1)[C@@]4(C)[C@]31CO1 (some centres not stated)
- growth inhibition [1, 7]: 99% (active)
- growth inhibition [1, 8]: 98% (active)
- growth inhibition ([1]; at 50.0 µM): 93.5% (active)
- growth inhibition [2, 7]: 99% (active)
- growth inhibition [2, 8]: 99% (active)
- growth inhibition ([2]; at 50.0 µM): 95% (active)
- growth inhibition [3, 7]: 100% (active)
- growth inhibition [3, 8]: 99% (active)
- growth inhibition ([3]; at 50.0 µM): 95% (active)
- growth inhibition [4, 7]: 99% (active)
- growth inhibition [4, 8]: 98% (active)
- growth inhibition ([4]; at 50.0 µM): 93.2% (active)
- growth inhibition [5, 7]: 99% (active)
- growth inhibition [5, 8]: 99% (active)
- growth inhibition ([5]; at 50.0 µM): 94.3% (active)
- growth inhibition [6, 7]: 99% (active)
- growth inhibition [6, 8]: 98% (active)
- growth inhibition ([6]; at 50.0 µM): 93.5% (active)

Compound: N#CC1CC[CH-]CC1.[Cl-].[Cl-].[Cl-].[Cl-].[Cl-].[Sb+5].c1ccncc1
- growth inhibition [1, 7]: -1%
- growth inhibition [1, 8]: 98% (active)
- growth inhibition ([1]; at 50.0 µM): 99.1% (active)
- growth inhibition [2, 7]: 3%
- growth inhibition [2, 8]: 100% (active)
- growth inhibition ([2]; at 50.0 µM): 96.3% (active)
- growth inhibition [3, 7]: 5%
- growth inhibition [3, 8]: 99% (active)
- growth inhibition ([3]; at 50.0 µM): 99.3% (active)
- growth inhibition [4, 7]: 11%
- growth inhibition [4, 8]: 99% (active)
- growth inhibition ([4]; at 50.0 µM): 99.3% (active)
- growth inhibition [5, 7]: -1%
- growth inhibition [5, 8]: 99% (active)
- growth inhibition ([5]; at 50.0 µM): 90.5% (active)
- growth inhibition [6, 7]: 3%
- growth inhibition [6, 8]: 99% (active)
- growth inhibition ([6]; at 50.0 µM): 98.5% (active)

Compound: O=C1C(F)=C(N2CC2)C(=O)C(N2CCOCC2)=C1N1CC1
- growth inhibition [1, 7]: 94% (active)
- growth inhibition [1, 8]: 98% (active)
- growth inhibition ([1]; at 50.0 µM): 90% (active)
- growth inhibition [2, 7]: 99% (active)
- growth inhibition [2, 8]: 98% (active)
- growth inhibition ([2]; at 50.0 µM): 89.8% (active)
- growth inhibition [3, 7]: 98% (active)
- growth inhibition [3, 8]: 98% (active)
- growth inhibition ([3]; at 50.0 µM): 89.8% (active)
- growth inhibition [4, 7]: 98% (active)
- growth inhibition [4, 8]: 96% (active)
- growth inhibition ([4]; at 50.0 µM): 84.5% (active)
- growth inhibition [5, 7]: 99% (active)
- growth inhibition [5, 8]: 97% (active)
- growth inhibition ([5]; at 50.0 µM): 91.9% (active)
- growth inhibition [6, 7]: 97% (active)
- growth inhibition [6, 8]: 97% (active)
- growth inhibition ([6]; at 50.0 µM): 92% (active)

Compound: CC(=O)c1ccccc1O.CO.CO.[Cl][Ta][Cl]
- growth inhibition [1, 7]: 1%
- growth inhibition [1, 8]: 1%
- growth inhibition ([1]; at 50.0 µM): -13%
- growth inhibition [2, 7]: 15%
- growth inhibition [2, 8]: -7%
- growth inhibition ([2]; at 50.0 µM): -5.75%
- growth inhibition [3, 7]: -14%
- growth inhibition [3, 8]: 0%
- growth inhibition ([3]; at 50.0 µM): -9.65%
- growth inhibition [4, 7]: -7%
- growth inhibition [4, 8]: -6%
- growth inhibition ([4]; at 50.0 µM): 33.9%
- growth inhibition [5, 7]: -1%
- growth inhibition [5, 8]: -5%
- growth inhibition ([5]; at 50.0 µM): 3.45%
- growth inhibition [6, 7]: -6%
- growth inhibition [6, 8]: 1%
- growth inhibition ([6]; at 50.0 µM): -10.2%

Compound: COC(=O)C1ON(c2ccccc2)C2c3ccccc3-c3ccccc3C12 (configuration not stated)
- growth inhibition [1, 7]: 31%
- growth inhibition [1, 8]: 63%
- growth inhibition ([1]; at 50.0 µM): 58.2%
- growth inhibition [2, 7]: 27%
- growth inhibition [2, 8]: 62%
- growth inhibition ([2]; at 50.0 µM): 18.9%
- growth inhibition [3, 7]: 45%
- growth inhibition [3, 8]: 76% (active)
- growth inhibition ([3]; at 50.0 µM): 61.3%
- growth inhibition [4, 7]: 14%
- growth inhibition [4, 8]: 67%
- growth inhibition ([4]; at 50.0 µM): 50%
- growth inhibition [5, 7]: 33%
- growth inhibition [5, 8]: 86% (active)
- growth inhibition ([5]; at 50.0 µM): 67.2%
- growth inhibition [6, 7]: 42%
- growth inhibition [6, 8]: 68%
- growth inhibition ([6]; at 50.0 µM): 75% (active)

Compound: [Cl-].[Cl-].[Cl-].[O-]c1cccc2cccnc12.[O-]c1cccc2cccnc12.[O]=[Mo]
- growth inhibition [1, 7]: 96% (active)
- growth inhibition [1, 8]: 96% (active)
- growth inhibition ([1]; at 50.0 µM): 87.5% (active)
- growth inhibition [2, 7]: 73% (active)
- growth inhibition [2, 8]: 73% (active)
- growth inhibition ([2]; at 50.0 µM): 91.4% (active)
- growth inhibition [3, 7]: 72% (active)
- growth inhibition [3, 8]: 72% (active)
- growth inhibition ([3]; at 50.0 µM): 89.2% (active)
- growth inhibition [4, 7]: 96% (active)
- growth inhibition [4, 8]: 96% (active)
- growth inhibition ([4]; at 50.0 µM): 88.6% (active)
- growth inhibition [5, 7]: 64%
- growth inhibition [5, 8]: 64%
- growth inhibition ([5]; at 50.0 µM): 90.4% (active)
- growth inhibition [6, 7]: 72% (active)
- growth inhibition [6, 8]: 72% (active)
- growth inhibition ([6]; at 50.0 µM): 87.7% (active)

Compound: COc1cc(C2c3cc4c(cc3[C@@H](Nc3ccc([N+](=O)[O-])cc3)C3COC(=O)[C@H]23)OCO4)cc(OC)c1O (some centres not stated)
- growth inhibition [1, 7]: 96% (active)
- growth inhibition [1, 8]: 96% (active)
- growth inhibition ([1]; at 50.0 µM): 84.4% (active)
- growth inhibition [2, 7]: 97% (active)
- growth inhibition [2, 8]: 97% (active)
- growth inhibition ([2]; at 50.0 µM): 91% (active)
- growth inhibition [3, 7]: 49%
- growth inhibition [3, 8]: 98% (active)
- growth inhibition ([3]; at 50.0 µM): 87.7% (active)
- growth inhibition [4, 7]: 22%
- growth inhibition [4, 8]: 97% (active)
- growth inhibition ([4]; at 50.0 µM): 86.6% (active)
- growth inhibition [5, 7]: 54%
- growth inhibition [5, 8]: 98% (active)
- growth inhibition ([5]; at 50.0 µM): 87.2% (active)
- growth inhibition [6, 7]: 95% (active)
- growth inhibition [6, 8]: 96% (active)
- growth inhibition ([6]; at 50.0 µM): 88.5% (active)

Compound: [I][Hg][CH2]C1OCCOC1[CH2][Hg][I] (configuration not stated)
- growth inhibition [1, 7]: 1%
- growth inhibition [1, 8]: 3%
- growth inhibition ([1]; at 50.0 µM): 99.5% (active)
- growth inhibition [2, 7]: -39%
- growth inhibition [2, 8]: 2%
- growth inhibition ([2]; at 50.0 µM): 99.7% (active)
- growth inhibition [3, 7]: -1%
- growth inhibition [3, 8]: 2%
- growth inhibition ([3]; at 50.0 µM): 99.5% (active)
- growth inhibition [4, 7]: -2%
- growth inhibition [4, 8]: 4%
- growth inhibition ([4]; at 50.0 µM): 99.2% (active)
- growth inhibition [5, 7]: -8%
- growth inhibition [5, 8]: -6%
- growth inhibition ([5]; at 50.0 µM): 99.5% (active)
- growth inhibition [6, 7]: -1%
- growth inhibition [6, 8]: 3%
- growth inhibition ([6]; at 50.0 µM): 99.2% (active)
